Inhibition data for 27 compounds are collected here from PubChem BioAssay.

Each structure is given as a SMILES string. A number with no mark means an inactive call. Activity calls are given as the source filed them. Rule as the data show it, unless noted: active = inhibition above about 44%; inactive = the rest.

Assay [1] in a line: StAR promoter reporter inhibitors, counter-screen for LRH-1 inverse agonist project, cell-based, luminescence, high throughput (AID 651611; in the data active = inhibition above about 28%). The following applies: StAR promoter luciferase reporter counterscreen, at 3.6 µM, stronger effect = higher value.
Assay [2] deals with Nuclear receptor subfamily 5 group A member 2 (Homo sapiens) (UniProt O00482). Description: NR5A2 activity suppression in reporter cells – cell-based, luminescence, confirmation (AID 651613; in the data active = inhibition above about 42%;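 also: HEK293T cells co-transfected with LRH-1 and StAR promoter luciferase reporter; 0% = vehicle wells and 100% = parental cells lacking receptor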). The following applies: cell-based LRH-1 luciferase reporter, inverse agonism; at 3.6 µM; stronger effect = higher value. Background: A reporter such as luciferase makes a cellular process visible.
Chain of Nuclear receptor subfamily 5 group A member 2 (Homo sapiens) (O00482 whole entry, looked up): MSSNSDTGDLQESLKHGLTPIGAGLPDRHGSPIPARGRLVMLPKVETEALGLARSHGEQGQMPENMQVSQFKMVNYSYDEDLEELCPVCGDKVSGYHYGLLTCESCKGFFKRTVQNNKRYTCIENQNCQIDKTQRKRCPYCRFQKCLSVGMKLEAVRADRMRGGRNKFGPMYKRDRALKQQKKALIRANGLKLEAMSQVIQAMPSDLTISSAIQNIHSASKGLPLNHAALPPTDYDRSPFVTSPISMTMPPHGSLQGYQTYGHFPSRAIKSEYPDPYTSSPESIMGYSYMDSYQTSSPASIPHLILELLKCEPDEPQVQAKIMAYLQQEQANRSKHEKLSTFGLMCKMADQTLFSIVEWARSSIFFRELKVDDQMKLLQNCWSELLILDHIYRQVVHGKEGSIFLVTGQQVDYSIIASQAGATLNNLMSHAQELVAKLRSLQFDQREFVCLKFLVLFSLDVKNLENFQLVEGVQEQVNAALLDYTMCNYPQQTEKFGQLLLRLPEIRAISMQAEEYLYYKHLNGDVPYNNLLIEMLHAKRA
Assay [3] addresses Steroidogenic factor 1 (Homo sapiens) (UniProt Q13285). The assay is described as follows: inverse agonism at SF1 nuclear receptor – cell-based, luminescence, high throughput, counter-screen for LRH-1 inverse agonist project (AID 651614).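 Also: cells cotransfected with StAR promoter reporter and SF1 expression vector; 0% = vehicle on cells with receptor and 100% = vehicle on cells lacking receptor.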 To be noted: cell-based SF1 luciferase reporter, at 3.6 µM, stronger effect = higher value.
A short description of assay [4]: compounds suppressing VP16-driven luciferase signal – cell-based, luminescence, high throughput, counter-screen for LRH-1 inverse agonist project (AID 651615; in the data active = inhibition above about 33%). To be noted: Gal4-VP16 luciferase reporter cells, at 3.6 µM, stronger effect = higher value. (The purpose of a counterscreen is to sort out artefacts and off-target activity.)

Chain of Steroidogenic factor 1 (Homo sapiens) (Q13285 whole entry, looked up, the tested form may be a part): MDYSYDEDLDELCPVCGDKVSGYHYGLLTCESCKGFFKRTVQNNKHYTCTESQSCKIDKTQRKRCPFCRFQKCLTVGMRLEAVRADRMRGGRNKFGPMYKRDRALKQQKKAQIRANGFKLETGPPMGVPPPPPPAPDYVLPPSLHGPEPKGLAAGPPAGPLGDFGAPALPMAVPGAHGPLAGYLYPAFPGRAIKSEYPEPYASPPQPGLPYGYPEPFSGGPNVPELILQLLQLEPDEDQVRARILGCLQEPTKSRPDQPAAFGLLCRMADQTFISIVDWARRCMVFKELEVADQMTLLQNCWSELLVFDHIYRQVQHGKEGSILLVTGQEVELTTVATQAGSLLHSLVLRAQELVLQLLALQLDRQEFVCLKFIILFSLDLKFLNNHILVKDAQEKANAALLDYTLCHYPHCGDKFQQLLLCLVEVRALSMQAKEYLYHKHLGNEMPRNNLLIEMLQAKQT

For the compound `Cc1nn(Cc2ccc(Cl)cc2)c(C)c1NC(=O)c1ccc([N+](=O)[O-])cc1`, the inhibition is 36.1% (active) in assay [1], 55.9% (active) in assay [2], 50% (active) in assay [3] and -3.45% in assay [4].

For `O=C(Nc1ccc(Nc2ccccc2)cc1)c1cc([N+](=O)[O-])ccc1Cl`, the inhibition was 6% in assay [1], 52.7% (active) in assay [2], 53.4% (active) in assay [3] and 9.35% in assay [4].

Regarding `O=Cc1ccc(N2CCCCCC2)cc1`, the inhibition in assay [1] is 3.14%; in assay [2], 57.1% (active); in assay [3] it was 56% (active); in assay [4], -13.3%.

Consider `Cc1ccc(NNC(N)=S)cc1Cl`, for which the inhibition is 11.6% in assay [1], 53.4% (active) in assay [2], 50.5% (active) in assay [3] and 1.11% in assay [4].

For `C/C(=N\NC(N)=S)C1(C)CCCCC1`, the inhibition in assay [1] is 20.6%; in assay [2], 57.1% (active); in assay [3], 53.3% (active); in assay [4], 29.4%.

For the compound `CC(=O)N1CCN(c2cc(N3CCCC3)c(F)cc2[N+](=O)[O-])CC1`, the inhibition in assay [1] was 2.68%; in assay [2] it was 57.4% (active); in assay [3], 48.7% (active); in assay [4], -0.47%.

For `COc1ccc(-c2cc(C(F)F)n3ncc(C(=O)N4CCc5ccccc5C4)c3n2)cc1`, the inhibition in assay [1] is 17.2%; in assay [2], 58.3% (active); in assay [3], 56.7% (active); in assay [4], -2.06%.

For the compound `COc1ccnc(Oc2ccccc2)c1C(=O)N/C=N/OCc1ccccc1F`, the inhibition in assay [1] is 12.8%; in assay [2], 56.9% (active); in assay [3], 48.8% (active); in assay [4], -12.9%.

`Cc1nn(C)c(C)c1CN(Cc1nc(CCC(C)C)no1)C(C)C`: the inhibition in assay [1] is 20.7%; in assay [2], 59.6% (active); in assay [3] it was 54.2% (active); in assay [4] it was 52.8% (active).

For `COc1cc(N)c2ncccc2c1Br`, the inhibition in assay [1] was 16.6%; in assay [2] it was 17.8%; in assay [3], 26.6%; in assay [4] it was -4.59%.

For the compound `COc1ccc(CC(=O)Nc2ccncc2Cl)cc1`, the inhibition in assay [1] was 7.9%; in assay [2] it was 57.3% (active); in assay [3] it was 49.8% (active); in assay [4], 43% (active).

On to `COC(=O)C1(C)Nc2ccccc2C(=O)N1c1ccccc1C` (stereo not drawn), for which the inhibition is 2.27% in assay [1], 16% in assay [2], 0.53% in assay [3] and 7.07% in assay [4].

As for `CCOc1ccc(CCNC(=O)COC(=O)c2cccc(S(=O)(=O)N3CCCC3)c2)cc1OCC`, the inhibition in assay [1] is -4.16%; in assay [2], 58.6% (active); in assay [3], 54.1% (active); in assay [4] it was 9.86%.

Turning to `CCn1c(=NC(=O)CCS(=O)(=O)c2ccccc2)sc2cccc(OC)c21`, the inhibition in assay [1] was 6.25%; in assay [2], 108% (active); in assay [3] it was 70.3% (active); in assay [4], 69.2% (active).

Turning to `O=C(NCc1cccc(C(F)(F)F)c1)c1cccc(Cl)c1Cl`, the inhibition in assay [1] was 7.41%; in assay [2] it was 46.9% (active); in assay [3], 48% (active); in assay [4], 11.8%.

Turning to `Cn1c(CN2CCN(c3ccc(Cl)cc3)CC2)nc2ccccc21`, the inhibition in assay [1] was 5.45%; in assay [2], 32.9%; in assay [3], 52.9% (active); in assay [4], -6.14%.

Consider `COC(=O)c1c(NC(=O)c2ccc([N+](=O)[O-])o2)sc2c1CCN(C(C)C)C2`, for which the inhibition in assay [1] is 28% (active); in assay [2], 45.3% (active); in assay [3], 44.1% (active); in assay [4], 0.53%.

With `CCn1c2ccccc2c2cc(/C=N/n3cn[nH]c3=S)ccc21`, the inhibition in assay [1] is 4.27%; in assay [2], 28.1%; in assay [3] it was 34.3%; in assay [4], -3.24%.

Regarding `COc1ccc(CCn2c(C)cc(C(=O)COC(=O)c3ccc(O)cc3O)c2C)cc1`, the inhibition is 5.91% in assay [1], 41.5% (active) in assay [2], 28.4% in assay [3] and -15% in assay [4].

For `CC(=O)CSc1nc(N)c(C#N)c(-c2cccs2)c1C#N`, the inhibition in assay [1] was 31.5% (active); in assay [2] it was 57.7% (active); in assay [3] it was 62.7% (active); in assay [4], 35% (active).

Take `COc1ccc(OC)c(CCNC(=O)C(C)n2nc(C)c3c(C)n(-c4ccc(C)cc4)nc3c2=O)c1` (stereo not drawn): the inhibition is 15.2% in assay [1], 64% (active) in assay [2], 55.6% (active) in assay [3] and 51.2% (active) in assay [4].

With `O=C(Nc1nc2ccc(F)cc2s1)c1ccc([N+](=O)[O-])o1`, the inhibition in assay [1] is -101%; in assay [2] it was 0.34%; in assay [3], 10%; in assay [4], -93.2%.

Regarding `CO/N=C\C(=N\Nc1ccc(OC)cc1)C(=O)c1ccccc1`, the inhibition was -11.7% in assay [1], 49.5% (active) in assay [2], 36.8% in assay [3] and 5.9% in assay [4].

For the compound `CN(C)c1ccc(NC(=O)CN2CCC(NC(=O)C3CCCCC3)CC2)cc1`, the inhibition in assay [1] is 12.2%; in assay [2], 62.6% (active); in assay [3], 54.1% (active); in assay [4] it was -3.68%.

Turning to `Cc1cccc(C)c1NC(=O)C(c1ccc(C(F)(F)F)cc1)n1c(=O)c(-c2cc3ccccc3[nH]2)nc2ccccc21` (stereo not drawn), the inhibition was 13.9% in assay [1], 23.7% in assay [2], 24.7% in assay [3] and 7.59% in assay [4].

As to `CC1(C)CC(=O)C=C(c2cccs2)C1`, the inhibition in assay [1] is 0.35%; in assay [2], 47.2% (active); in assay [3] it was 57.8% (active); in assay [4] it was 6.36%.

With `CC(=O)c1ccc(NC(=O)COc2ccccc2C(=O)Nc2ccccc2)cc1`, the inhibition is 5.25% in assay [1], 54.9% (active) in assay [2], 45.9% (active) in assay [3] and -21.9% in assay [4].

The term inhibition denotes the change of the read-out against control, counted positive when it falls.
